Screening data as filed in PubChem.
MRP reversal – reversal of MRP1-mediated doxorubicin resistance, primary screen, H69AR cells, doxorubicin co-treatment | H69AR cells + 2 uM doxorubicin, CellTiter-Glo, 72 h | differential viability (reversal), % at 10 µM | actives 0.04% (n = 85,000) | AID 602, 2007;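 active means viability drop by adding the cancer drug above about 55%, with treated viability meeting a 40% cutoff, limit read from the data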;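 further: viability without doxorubicin minus viability with 2 µM doxorubicin for each compound; larger differential means the compound sensitizes cells more to doxorubicin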
CYP2C9 activ – human CYP2C9 activators, primary screen, biochemical, luminescence. Cytochrome P450 2C9 (Homo sapiens), P11712. recombinant CYP2C9, luciferin-H conversion; hits give high values; factor 1 = untreated enzyme, 0 = blocked. activation factor at 5 µM. actives 1.4% (n = 96,000). AID 1024, 2008;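 active means activation factor of 2 or more for CYP2C9 at a 5 µM dose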;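 further: 0 = sulfaphenazole-blocked wells and 1 = vehicle-only wells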
Target sequence (P11712 whole entry, looked up): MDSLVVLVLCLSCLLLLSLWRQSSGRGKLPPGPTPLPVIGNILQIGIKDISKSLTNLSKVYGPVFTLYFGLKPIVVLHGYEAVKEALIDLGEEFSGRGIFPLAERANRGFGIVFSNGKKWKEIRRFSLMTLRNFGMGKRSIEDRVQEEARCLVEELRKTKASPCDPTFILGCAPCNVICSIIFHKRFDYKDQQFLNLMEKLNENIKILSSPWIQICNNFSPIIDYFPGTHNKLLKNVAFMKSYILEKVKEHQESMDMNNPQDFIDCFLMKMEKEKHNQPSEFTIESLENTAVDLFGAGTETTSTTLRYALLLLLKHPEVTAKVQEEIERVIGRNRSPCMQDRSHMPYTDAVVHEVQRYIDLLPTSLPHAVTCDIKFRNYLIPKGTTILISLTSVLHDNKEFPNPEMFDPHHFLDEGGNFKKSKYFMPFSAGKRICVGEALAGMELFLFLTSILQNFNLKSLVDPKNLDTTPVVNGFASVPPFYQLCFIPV
MRP1 act – H69AR viability gain despite doxorubicin, primary screen, MRP-1 activator project, H69AR cells, CellTiter-Glo; viability rescue; viability increase, % at 10 µM; actives 0.61% (n = 140,000); AID 799, 2007;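 active means viability gain under doxorubicin at or above a set limit, the compound median plus 3 SD, cut at about 4.7% in these data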;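 further: MRP-1 overexpressing cells given doxorubicin 25 µM after compound pretreatment; 18-22 h compound pretreatment then 72 h with doxorubicin before readout; 0% = doxorubicin-only wells and 100% = vehicle-treated cells without doxorubicin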
CYP2C19 inh – blockers of cytochrome P450 2C19 activity – biochemical, luminescence, ADME assay, primary screen; P33261; inhibition, % at 5 µM; CYP2C19 Supersomes, luciferin-H EGE luminescence, 30 min; AID 778, 2007; actives 21% (n = 96,000);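 active means CYP2C19 inhibition above a set limit at 5 µM in the primary screen, cut at about 50% in these data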;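 further: plate controls were negative control wells for no effect and 2.5 mM tranylcypromine positive control for full effect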
CYP2C19 act – human CYP2C19 activators, primary screen, biochemical, luminescence; Cytochrome P450 2C19 (Homo sapiens), P33261; recombinant CYP2C19, luciferin-H EGE luminescence; hits give high values; 0 = fully inhibited enzyme, 1 = untreated enzyme; activation factor at 5 µM; 96,000 tested, under 10 active;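 active means activation factor of at least 2 at 5 µM in the primary screen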;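 further: 0 = wells with 2.5 mM tranylcypromine and 1 = vehicle-only wells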
CYP2C9 inh – blockers of cytochrome P450 2C9 activity – biochemical, luminescence, ADME assay, primary screen. P11712. CYP2C9 Supersomes, luciferin-H conversion. inhibition, % at 5 µM. actives 20% (n = 96,000). AID 777, 2007;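 active means blocking of liver enzyme CYP2C9 beyond about 50% at 5 µM, limit read from the data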
Numbers without * were called inactive; / = no result given. A selection: hits, their analogues and other compounds. The true share with any hit is near 21%.

SMILES	MRP reversal	CYP2C9 activ	MRP1 act	CYP2C19 inh	CYP2C19 act	CYP2C9 inh
COc1ccc(CNc2cc([N+](=O)[O-])ccc2OC)cc1	/	0.3	0	52*	0.5	75*
Cc1cc(N2CCOCC2)ccc1/C=C\[N+](=O)[O-]	/	/	-5	/	/	/
CC(=O)Nc1ccc(-c2nnc(SCC(=O)Nc3ccc4c(c3)oc3ccccc34)n2C)cc1	12	0.3	-4	47	0.5	69*
COc1cc2c(cc1OC)C(C(=O)N1CCN(c3ccccc3)CC1)C(c1cccs1)N(C)C2=O (configuration not stated)	0	0.9	-1	12	0.9	7
CCSc1nnc(NC(=O)CCNS(=O)(=O)c2cc(Br)cnc2N)s1	-24	0.4	-3	43	0.6	62*
Cn1c(N2C(=O)CC(Cc3ccccc3)C2=O)nc2ccccc21 (configuration not stated)	-3	/	0	/	/	/
O=C(c1cccs1)c1ccc(-c2cccs2)s1	4	0.3	-5	49	0.5	74*
Cc1cccc(NCc2ccccc2O)c1	19	0.5	-1	92*	0.1	51*
CCOC(=O)c1c(NC(=O)CN2CCOCC2)sc2c1CCCC2=O	3	0.5	-2	18	0.8	51*
COc1ccc(-c2c3c(nc4sc(C(=O)Nc5cc(C)on5)c(N)c24)CCC3)cc1	-16	0.5	2	27	0.7	51*
COc1ccccc1CCNCc1ccc(OC)c(OCc2ccccc2)c1	/	1.2	-4	42	0.6	-17
COC(=O)c1sc(N)c(C(=O)OC)c1CSc1nnc(-c2ccccc2Cl)n1C	1	0	0	100*	0	97*
COc1ccc(N2CCN(c3oc(COc4ccc(Cl)cc4Cl)nc3C#N)CC2)cc1	21	0.5	2	25	0.8	50
CC(C)COCC(O)CCC(=O)NNC(=S)Nc1ccccc1 (configuration not stated)	/	/	-2	/	/	/
Cc1cccc(Cn2c(C(=O)OC(C)C)cc3c2ccn3C)c1	-2	0.8	-3	46	0.5	21
COc1ccc([N+](=O)[O-])cc1COc1cc(C)cc2oc(=O)cc(-c3ccccc3)c12	/	0.1	-4	75*	0.3	92*
CC1CCN(C(=S)NCCc2ccccc2)CC1	/	0.6	1	73*	0.3	39
S=C(N/N=C/c1ccc(Cl)cc1)N1CCOCC1	/	/	5.7*	/	/	/
Cc1ccc(NC(=O)CN(C)C(=O)CCC(=O)c2cccs2)cc1	/	/	0	/	/	/
O=C(/C=C/c1ccccc1)N1CCN(CCN2C(=O)c3cccc4cccc(c34)C2=O)CC1	/	/	0	/	/	/
CC(C)C(O)(C#CCN1CCCCC1)C(C)C	/	/	0	/	/	/
CNC(=S)N1N=C(c2ccc(C)cc2)CC1c1ccc(OC)cc1 (configuration not stated)	/	0.1	3	77*	0.2	93*
Clc1ccc(-c2nc(NCCN3CCOCC3)c3ccccc3n2)cc1	8	0.5	-2	20	0.8	50*
O=C1CCCCCCC1Sc1ccccc1[N+](=O)[O-] (configuration not stated)	/	1.2	-1	50*	0.5	-16
CCn1c(N)c(C(=O)NC)sc1=S	-36	0.5	-5	52*	0.5	50*
CCc1ccc(NS(=O)(=O)c2ccc(OC)c(C)c2)cc1	7	0.2	-1	78*	0.2	80*
COc1cc(CC(=O)NCc2ccco2)cc(OC)c1OC	/	1.1	-2	21	0.8	-6
CN1CCN(c2ccccc2NC(=O)COc2ccc(Br)cc2)CC1	7	0.2	-1	48	0.5	80*
